Measurements: PubChem BioAssay
Active and inactive are the calls of the source. Unless noted, how the calls were made is not given here.

Legend:
[1] = test system: Wnt5a (protein binding on small-molecule microarray); experiment: Wnt5a binders on small-molecule microarray, primary screen, biophysical, 635/667 nm fluorescence (AID 1142); conditions: 635 nm fluorescence, higher = more signal;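 further: fluorescence read at 667 nm with signal to noise per printed feature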
[2] = cell viability in Huh7 cells, primary screen, cytotoxicity control for HCV replication inhibitor project, CellTiter-Glo luminescence, basal, 48 h (AID 1143); conditions: Huh7 HCV replicon, higher = more signal, called active from +8 up or from −8 down;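 further: Huh7 hepatoma cells carrying a hepatitis C replication reporter with no stimulus; test concentration not given here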
[3] = P. aeruginosa biofilm formation inhibitors, primary screen, PAO1 strain, BacTiter-Glo luminescence, LB-PBS (AID 1144); conditions: 12 h, higher = more signal
[4] = CREB reporter modulators without forskolin, primary screen, cell-based, PC12, CRE-LacZ reporter, unstimulated (AID 1145); conditions: no forskolin, luminescence, 4.5 h, higher = more signal, called active from +8 up or from −8 down
[5] = CREB reporter modulators under forskolin, primary screen, cell-based, PC12, CRE-LacZ reporter, forskolin-stimulated (AID 1146); conditions: luminescence, 4.5 h, higher = more signal, called active from +8 up or from −8 down;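 further: PC12 cells with 6xCRE LacZ reporter stimulated by forskolin 10 µM; beta-galactosidase reporter signal reflecting CREB driven transcription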
[6] = molecular target: Streptavidin (Streptomyces avidinii) (UniProt P22629); experiment: streptavidin binders on small-molecule microarray, primary screen, artefact control for SMM compound annotation, biophysical, 635/667 nm fluorescence (AID 1147); conditions: streptavidin binding, higher = more signal;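 further: signal reflects streptavidin binding to arrayed compounds as a control protein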
Sequence of Streptavidin (Streptomyces avidinii) (P22629 whole entry, looked up): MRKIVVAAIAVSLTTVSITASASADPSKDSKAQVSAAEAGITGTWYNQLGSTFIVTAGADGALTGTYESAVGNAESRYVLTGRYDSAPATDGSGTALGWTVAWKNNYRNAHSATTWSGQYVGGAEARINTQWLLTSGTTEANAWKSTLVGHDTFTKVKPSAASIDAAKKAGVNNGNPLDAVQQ

[7] = small-molecule binders of probe aInhba, primary screen, biochemical, small-molecule microarray, 635/667 nm fluorescence (AID 1148); conditions: higher = more signal;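 further: score merges 667nm spot fluorescence with signal-to-noise for antibody binding to printed compounds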
Torsin-1A (Homo sapiens) [8] = molecular target: Torsin-1A (Homo sapiens) (UniProt O14656); experiment: torsin A binders from cell lysate, primary screen, small-molecule microarray, wild-type, 635/667 nm (AID 1149); conditions: COS7 hTOR1A-WT lysate, 635 nm fluorescence, higher = more signal
Sequence of Torsin-1A (Homo sapiens) (O14656 whole entry, looked up): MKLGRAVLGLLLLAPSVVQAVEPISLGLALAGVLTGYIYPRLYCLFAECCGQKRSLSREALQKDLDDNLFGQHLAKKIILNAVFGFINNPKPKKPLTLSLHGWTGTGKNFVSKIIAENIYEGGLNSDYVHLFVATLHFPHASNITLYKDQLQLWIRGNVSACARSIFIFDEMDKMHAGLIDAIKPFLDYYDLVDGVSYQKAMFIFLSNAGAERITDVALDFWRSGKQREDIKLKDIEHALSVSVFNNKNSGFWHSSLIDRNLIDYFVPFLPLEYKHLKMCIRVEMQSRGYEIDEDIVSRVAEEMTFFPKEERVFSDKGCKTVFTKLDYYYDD

Torsin-1A (Homo sapiens) [9] = molecular target: Torsin-1A (Homo sapiens) (UniProt O14656); experiment: small-molecule binders of mutant TOR1A in lysate, primary screen, cell lysate, small-molecule microarray, COS7 lysate, 635/667 nm fluorescence (AID 1150); conditions: COS7 hTOR1A mutant lysate, 635 nm fluorescence, higher = more signal;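 further: score pools 667 nm emission and signal to noise measuring lysate protein binding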
[10] = test system: Sonic hedgehog protein (Shh); experiment: small-molecule binders of Shh protein, primary screen, biochemical, small-molecule microarray, 635/667 nm fluorescence (AID 1151); conditions: small-molecule microarray binding, 635 nm fluorescence; higher = more signal;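 further: Shh protein binding to compounds spotted on small-molecule microarray slides; score combines spot fluorescence intensity with signal-to-noise across triplicate slides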

Row | SMILES | composite z-score [1] | z-score [2] | z-score [3] | z-score [4] | z-score [5] | composite z-score [6] | composite z-score [7] | composite z-score (Torsin-1A (Homo sapiens) [8]) | composite z-score (Torsin-1A (Homo sapiens) [9]) | composite z-score [10]
1 | COc1ccc(C(=O)Nc2ccc(CN3C(=O)[C@@]4(O[C@@H](CC(=O)N(CCO)Cc5ccccc5)[C@H]([Si](C)(C)c5ccc(OC)cc5)[C@H]4C)c4ccccc43)cc2)cc1 | 0.353 | -5.7 (inactive) | -0.376 (inactive) | -0.533 (inactive) | -0.0361 (inactive) | 0.675 | -0.179 | 0.438 | -0.0394 | 1.59
2 | O=C1NC(=O)C2C1C=CC(C(O)C(O)CO)N2Nc1ccccn1 (stereo not given) | 0.146 | 0.165 (inactive) | -0.893 (inactive) | 0.0603 (inactive) | 0.0702 (inactive) | 0.0832 | -0.168 | 0.435 | 0.344 | 0.199
3 | C=CCC(OC(C)=O)[C@@H]1[C@@H](N(Cc2ccc(-c3ccccc3)cc2)C(=O)Cc2ccc(OC)cc2)c2cc(OCCCO)ccc2N1C(=O)Cc1ccc(OC)cc1 (stereo not given in full) | 0.0361 | -1.79 (inactive) | 1.04 (inactive) | 0.642 (inactive) | 0.482 (inactive) | 0.222 | 0.169 | 0.172 | 0.212 | 0.363
4 | CC(C)[Si](C#Cc1ccccc1)(O[C@H](c1ccccc1)c1cn(Cc2ccccc2)nn1)C(C)C | -0.0899 | -2.32 (inactive) | -0.519 (inactive) | -0.635 (inactive) | -1.08 (inactive) | 0.983 | -0.222 | 0.555 | 0.841 | 0.375
5 | CCCCC(=C=CC[C@H](O)c1cccc(OCCO)c1)C[C@H](O)c1cc(Cl)cc(Cl)c1O | 0.252 | -0.705 (inactive) | -0.915 (inactive) | 1.66 (inactive) | 0.0904 (inactive) | 0.428 | -0.0675 | 0.437 | 0.906 | 1.84
6 | COC(=O)c1c2oc(c1C(=O)OC)C(=O)N[C@H](Cc1ccccc1)Cn1cc(nn1)C1(CCCCC1)NC(=O)N[C@H](CO)CC2 | 0.075 | 0.0261 (inactive) | -0.72 (inactive) | 8.64 (active) | 0.334 (inactive) | -0.626 | 0.161 | 0.3 | 0.29 | 1.52
